According to PubChem BioAssay (NCATS):
“And” between values parts separate entries of the source, which are not always exact repeats. Identical values can stand only once. Results filed as inconclusive are left out. Values without a mark were called inactive. Calls come from the whole dose curve; as a rule, active = well fitted curve in the direction sought with a large enough effect in the signal ratio, with a control signal flat; inconclusive = small, poorly fitted or top-dose-only effect, or effect the other way, or a change in a side signal; inactive = no such curve, though single readings can be large or run the other way; the % refers to the signal ratio.
% is set by controls: 0 for no effect and ±100 for the full control effect.

The compounds below were run against Androgen receptor (Homo sapiens) (UniProt P10275) (assay: qHTS assay for small molecule agonists of androgen receptor signaling (AID 588515)). Settings: AR-UAS-bla HEK293, beta-lactamase ratio, agonist 16 h; hits give high values.
Sequence of Androgen receptor (Homo sapiens) (P10275 whole entry, looked up): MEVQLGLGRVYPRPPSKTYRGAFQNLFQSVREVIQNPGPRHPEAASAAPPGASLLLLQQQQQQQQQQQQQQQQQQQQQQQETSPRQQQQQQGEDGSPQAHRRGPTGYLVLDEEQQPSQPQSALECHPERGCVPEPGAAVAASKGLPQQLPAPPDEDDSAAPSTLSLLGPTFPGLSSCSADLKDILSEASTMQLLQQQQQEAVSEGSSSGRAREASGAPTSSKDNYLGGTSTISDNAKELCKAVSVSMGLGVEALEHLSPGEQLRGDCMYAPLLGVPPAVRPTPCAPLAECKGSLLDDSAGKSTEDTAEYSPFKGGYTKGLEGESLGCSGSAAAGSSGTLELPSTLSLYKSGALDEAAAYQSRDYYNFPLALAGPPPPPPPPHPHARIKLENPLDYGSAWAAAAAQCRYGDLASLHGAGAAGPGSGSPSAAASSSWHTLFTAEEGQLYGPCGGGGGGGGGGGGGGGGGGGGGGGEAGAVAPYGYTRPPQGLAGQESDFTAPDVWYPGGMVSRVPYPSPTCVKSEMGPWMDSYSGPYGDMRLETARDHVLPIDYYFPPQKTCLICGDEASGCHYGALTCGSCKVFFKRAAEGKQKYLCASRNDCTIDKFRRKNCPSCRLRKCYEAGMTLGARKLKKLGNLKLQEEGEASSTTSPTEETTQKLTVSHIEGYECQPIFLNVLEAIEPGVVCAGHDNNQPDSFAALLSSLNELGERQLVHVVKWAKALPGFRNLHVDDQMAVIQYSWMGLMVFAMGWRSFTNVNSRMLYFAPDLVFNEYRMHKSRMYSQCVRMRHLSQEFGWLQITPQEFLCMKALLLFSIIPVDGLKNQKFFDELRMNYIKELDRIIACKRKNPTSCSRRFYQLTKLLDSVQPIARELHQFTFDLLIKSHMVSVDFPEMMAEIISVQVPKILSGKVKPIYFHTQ
Source text: NIH Chemical Genomics Center [NCGC] U.S. Environmental Protection Agency [EPA] National Institutes of Environmental Health Sciences [NIEHS] National Toxicology Program [NTP] NCGC Assay Overview Androgen receptor (AR), located at chromosome Xq11-12, is an important member of nuclear hormone receptors. AR signaling plays a critical role in AR-dependent prostate cancer and other androgen related diseases. Considerable attention has been given in the past decades to the possibility of some of environmental chemicals which may contribute the endocrine disruption. Therefore, it is important to understand the effect of environmental chemicals in AR signaling pathway.
NCGC Assay Protocol Summary Using a beta-lactamase reporter-gene under control of the AR response element, a cell-based assay [GeneBLAzer AR-UAS-bla-GripTite assay developed by Invitrogen] was used to measure AR ligands signaling. AR-UAS-bla-GripTite HEK 293 cells were used with assay medium containing 10% dialyzed FBS, 0.1 mM NEAA and 1 mM sodium pyruvate. The assay was performed in clear bottom black Greiner 1536-well plates. R1881, a synthetic androgen agonist, was used as a positive control in the screen. Library compounds were measured for their ability to stimulate the reporter gene activity. Compounds were screened in a titration series in 1536-well format. The fluorescence intensity (405 nm excitation, 460/530 nm emission) was measured using an EnVision plate reader. Data was normalized relative to R1881 control (30 nM, 100%), and DMSO only wells (basal, 0%). Concentration-response titration points for each compound were fitted to the Hill equation yielding concentrations of half-maximal stimulation (EC50) and maximal response (efficacy) values. qHTS protocol for AR beta-lactamase assay in agonist mode [Step] [Parameter] [Value] [Description] 1. Reagent; 6 uL; 2000 cells/well 2. Incubation; 37 C for 5 hrs 3. Compounds; 23 nL; 0.59 nM to 92 uM 4. Controls (R1881); 23 nL, - Dose response, start 3.83uM, 1:3 dilutions with duplicates in one column - Final concentrations of 30 and 20nM in two columns 5. Incubation; 37 C for 16 hrs 6. Detection reagent; 1 uL of CCF4-dye 7. Incubation; RT for 2 hrs 8. Detection; Fluorescence; Envision plate reader
CC(C)(c1ccc(O)cc1)c1ccc(O)cc1 showed an activation of -6.96%. With Nc1ccc([N+](=O)[O-])cc1 the activation was 7.63%. Nc1c(Cl)c(Cl)c(Cl)c(Cl)c1Cl showed an activation of 1.01%. Compound O=[N+]([O-])c1cc([N+](=O)[O-])c2ccccc2c1 has an activation of -1.64%. c1cc2ccc3cccc4ccc(c1)c2c34 was tested, and the activation was 11.6% and 8.44%. Work on Nc1ccc(Cl)cc1N yielded an activation of -2.06%. For CCO/N=C(\CC)C1=C(O)CC(c2c(C)cc(C)cc2C)CC1=O (stereo not drawn), the activation was -1.77%. O=[N+]([O-])/N=C1\NCCN1Cc1ccc(Cl)nc1 was tested, and the activation was 8.09%. Compound O=C(O)CCCOc1ccc(Cl)cc1Cl has an activation of -19.7%. For C=CC(=O)NCNC(=O)C=C, the activation was 20.4% and 9.02%. In the case of COC(C)(C)CCCC(C)C/C=C/C(C)=C/C(=O)OC(C)C (stereo not drawn), the activation is reported as -13.7% and -1.74%. For CCOP(=O)(NC(C)C)Oc1ccc(SC)c(C)c1 (stereo not drawn), the activation was 2.45% and -12.7%. CCCCCCCCc1ccc(O)cc1 was tested, and the activation was -7.85% and -15.7%.
